# Assay results: article PMC5540273 (PLoS ONE, 2017)
# Columns and labels:
# Conditions in all cases: concentration: 1 μM, replicates: in singlicate; n = 1
# [1] = system: TIE1
# [2] = system: T1, TIE2
# T1 construct: gene TEK
# [3] = system: TLK1
# [4] = system: TLK2
# [5] = system: TNIK
# [6] = system: TNK1
# [7] = system: TNK2
# [8] = system: TNNI3K
# [9] = system: T2, TRKA
# T2 construct: gene NTRK1
# [10] = system: TRKB
# [11] = system: T3, TRKC
# T3 construct: gene NTRK3
# [12] = system: TRPM6
# [13] = system: TSSK1B
# [14] = system: TSSK3
# [15] = system: TTK
# [16] = system: TXK
# [17] = system: TYK2(JH1domain-catalytic)
# [18] = system: TYK2(JH2domain-pseudokinase)
# [19] = system: TYRO3
# [20] = system: ULK1
# 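Note: KINOMEscan kinase panel screen.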
SMILES,%Inh [1],%Inh [2],%Inh [3],%Inh [4],%Inh [5],%Inh [6],%Inh [7],%Inh [8],%Inh [9],%Inh [10],%Inh [11],%Inh [12],%Inh [13],%Inh [14],%Inh [15],%Inh [16],%Inh [17],%Inh [18],%Inh [19],%Inh [20]
Oc1ccc2ncnc(Nc3ccc(OCc4ccccc4)cc3)c2c1 [GI262866],19%,0%,0%,0%,0%,0%,4%,77%,0%,0%,0%,0%,0%,18%,13%,37%,19%,0%,0%,14%
Nc1nc(-c2ccc3c(N)n[nH]c3c2)cc(N2CCCCC2)n1 [GSK2228768],6%,0%,0%,0%,0%,0%,13%,0%,0%,0%,0%,10%,0%,3%,0%,0%,0%,5%,0%,10%
COc1ccc(NC(=O)c2ccc(-c3cc(-c4nnc(C)o4)ccc3C)cc2)cc1 [GW595885],14%,0%,0%,0%,0%,0%,21%,0%,0%,17%,20%,0%,12%,44%,11%,0%,12%,22%,3%,6%
Cn1cc(-c2ccc3c(c2)CCN3C(=O)Cc2cccc(C(F)(F)F)c2)c2c(N)ncnc21 [GSK2606414],46%,24%,2%,0%,0%,0%,0%,0%,35%,46%,40%,0%,12%,0%,22%,0%,15%,0%,0%,27%
O=C(c1ccc(-c2cc(-c3c[nH]nc3-c3ccccn3)ccn2)cc1)N1CCCC1 [GW792479],0%,27%,0%,0%,48%,21%,0%,0%,0%,0%,0%,0%,0%,0%,29%,23%,0%,15%,0%,0%
Cl.c1ccc(Cn2ccc3cc(Nc4ncnc5ccccc45)ccc32)cc1 [GW275568],0%,0%,19%,0%,0%,0%,12%,18%,5%,0%,0%,32%,0%,13%,9%,14%,0%,0%,0%,1%
C[C@H]1CC[C@@H](C(=O)Nc2ccccc2)CN1c1cc(-c2ccc3c(N)n[nH]c3c2)nc(N)n1 [GSK2283293],26%,0%,4%,0%,0%,0%,17%,0%,0%,0%,11%,8%,9%,12%,20%,0%,0%,27%,0%,0%
Fc1cccc(COc2ccc(Nc3ncnc4nn5ccccc5c34)cc2Cl)c1 [GW689066],0%,0%,0%,0%,0%,0%,10%,0%,0%,22%,28%,0%,0%,17%,10%,3%,29%,24%,0%,1%
COc1cc2c(Nc3cccc(NC(=O)c4ccccc4)c3)ncnc2cc1OCCCN1CCOCC1 [GSK223810],24%,0%,0%,0%,0%,22%,13%,25%,45%,0%,0%,0%,5%,17%,29%,0%,0%,0%,0%,17%
NC(=O)c1sc(-n2cnc3ccccc32)cc1OCc1ccccc1F [GSK1024306],2%,0%,0%,0%,56%,0%,9%,18%,51%,0%,16%,0%,0%,20%,12%,0%,13%,28%,0%,0%
Cc1ccc(NC(=O)c2cccc(C#N)c2)cc1-c1ccc(C(=O)Nc2ccncc2)cc1 [GSK1398463],11%,21%,0%,0%,13%,16%,21%,29%,0%,0%,7%,0%,0%,0%,43%,0%,8%,13%,0%,42%
O=C(NCCCN1CCCC1=O)c1cnc(NCc2cc(Cl)ccc2Cl)nc1NC1CCNCC1,1%,2%,12%,0%,0%,34%,0%,0%,69%,32%,15%,0%,0%,0%,0%,0%,0%,0%,14%,0%
CNc1nccc(-c2c(-c3ccc(F)cc3)ncn2CCCN2CCOCC2)n1 [SB-222516],0%,0%,0%,0%,0%,4%,0%,0%,0%,19%,38%,0%,12%,12%,0%,9%,18%,16%,17%,13%
CSc1ccc(NC2=C(c3ccccc3Cl)C(=O)NC2=O)cc1 [SB-342411],40%,0%,35%,6%,0%,0%,0%,29%,20%,0%,0%,0%,21%,10%,0%,3%,0%,0%,5%,10%
CS(=O)(=O)CCNCc1ccc(-c2ccc3ncnc(Nc4ccc(OCc5ccccc5)c(Cl)c4)c3c2)o1.Cl [GW574783],34%,2%,0%,0%,0%,0%,9%,0%,17%,0%,24%,7%,39%,21%,18%,10%,27%,22%,0%,0%
Cn1ccc2ncnc(Oc3ccc(NC(=O)Nc4cccnc4)c(Cl)c3)c21,18%,0%,13%,0%,1%,0%,0%,0%,0%,0%,0%,0%,0%,2%,1%,0%,0%,0%,0%,0%
O=C(Nc1ccccc1F)NC1CCN(c2ccnc(Nc3ccc(F)cc3)n2)C1 (stereo not drawn) [GSK1379722],0%,0%,0%,0%,0%,0%,27%,0%,0%,32%,22%,0%,12%,31%,7%,16%,23%,20%,0%,0%
Cl.O=S(=O)(c1cccc(F)c1)c1ccc(Nc2ncnc3cc(Br)sc23)cc1Cl [GSK306886],0%,0%,19%,2%,0%,0%,21%,23%,0%,0%,0%,28%,0%,10%,17%,15%,4%,0%,0%,0%
Cl.Cn1ccc(-c2cccc(Nc3ccnc4cc(-c5nccs5)ccc34)c2)n1 [GW525701],0%,0%,13%,3%,50%,0%,33%,0%,0%,60%,43%,0%,3%,6%,0%,14%,30%,49%,0%,0%
Clc1ccc(-c2cc(-c3c[nH]nc3-c3ccccn3)ccn2)cc1 [GW681251],33%,0%,0%,0%,80%,0%,0%,17%,0%,0%,100%,0%,13%,16%,17%,0%,3%,0%,0%,0%
CC(=O)Nc1n[nH]c2ncc(-c3ccccc3)cc12 [SB-548492],0%,21%,6%,0%,12%,0%,0%,0%,90.1%,25%,51%,0%,0%,0%,43%,9%,12%,81%,0%,3%
